Measured values: PubChem BioAssay AID485270 (The Scripps Research Institute Molecular Screening Center, 2010)
Among all 330,000 compounds or so, about 5,800 (1.8%) were called active. The sample holds actives, similar compounds and a random draw of the others, so the mix is not that of the screen. Cut-off read from the data, not from the text of the source: active = inhibition mostly above about 38% (no sharp cut-off); inactive = mostly below about 40%.

What follows are compounds tested against Orexin/Hypocretin receptor type 1 (Homo sapiens) (UniProt O43613) (assay: antagonists of human orexin 1 receptor (OX1R) (AID 485270;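 note: 0% = agonist challenge alone and 100% = reference antagonist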)). Conditions: OX1R-expressing cells, FRET antagonist read-out; at 6.6 µM; active compounds read high.
Orexin/Hypocretin receptor type 1 (Homo sapiens), sequence (O43613 whole entry, looked up): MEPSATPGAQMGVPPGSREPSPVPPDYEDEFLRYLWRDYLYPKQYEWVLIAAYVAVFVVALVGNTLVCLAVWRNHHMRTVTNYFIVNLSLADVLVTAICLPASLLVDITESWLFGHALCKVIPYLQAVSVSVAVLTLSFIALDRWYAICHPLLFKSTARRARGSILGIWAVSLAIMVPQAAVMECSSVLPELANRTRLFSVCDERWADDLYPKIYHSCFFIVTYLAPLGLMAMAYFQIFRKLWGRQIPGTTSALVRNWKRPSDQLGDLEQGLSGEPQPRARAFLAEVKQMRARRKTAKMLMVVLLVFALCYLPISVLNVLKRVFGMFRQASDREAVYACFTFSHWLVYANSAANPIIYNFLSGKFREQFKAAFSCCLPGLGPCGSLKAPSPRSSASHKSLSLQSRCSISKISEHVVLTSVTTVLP

inhibition, inactive:
CN(CC(=O)Nc1ccc(OC(F)F)cc1)S(=O)(=O)/C=C/c1ccccc1 6.62%
CC1CCCCC1NCC(=O)Nc1ccccc1C(=O)Nc1ccccc1 (centres undefined) 7.92%
O=C(COC(=O)c1ccc([N+](=O)[O-])o1)NC12CC3CC(CC(C3)C1)C2 23.2%
O=C1c2cccc3cccc(c23)C(=O)N1c1cccc(O)c1 26.1%
CC[C@]1(C(=O)OC)[C@H]2C(=O)N(Cc3ccccc3)C(=O)[C@H]2[C@H]2CN=C(SCc3ccccc3)N21 9.69%
COCC(C)n1c(SCc2ccc(C(=O)OC)o2)nc2ccccc2c1=O (centres undefined) 29.3%
Cc1cc([N+](=O)[O-])ccc1NC1CCCC1 10.2%
C=CCn1c(SCn2nnc3ccccc3c2=O)nnc1-c1ccc(Cl)cc1 25%
Cc1ccsc1C(=O)NNC(=O)COc1ccc(Br)cc1 3.22%
O=C1OCCN1C(=O)[C@H]1[C@H](c2ccc(Cl)cc2)C(c2cccc(Cl)c2)=NN1c1ccc(Br)cc1 -1.81%
COc1ccc(CCNC(=O)c2cc3sccc3n2C)cc1OC 20.4%
Cc1cccc(C(=O)OCC(=O)NC(C)C2CC3CCC2C3)c1O (centres undefined) 17.1%
CN(CC(=O)O)C(=O)c1ccccc1 11.7%
O=C(COC(=O)c1ccc(F)c(S(=O)(=O)N2CCOCC2)c1)NCc1ccc2c(c1)OCO2 7.1%
COc1ccc(-c2c(C)cc3oc(=O)cc(-c4ccccc4)c3c2C)cc1C=O 4.68%
COC(=O)[C@]1(Cc2ccccc2)N[C@H](CN(C)S(=O)(=O)c2ccc(OC(F)(F)F)cc2)[C@@H]2C(=O)N(Cc3ccccc3)C(=O)[C@@H]21 5.26%
O=C(CSCc1ccccc1)Nc1ccccc1 4.92%
C/C(N)=C(/C#N)C(=O)COC(=O)c1cc(-c2ccccc2)nc2ccc(Br)cc12 8.99%
Cc1ccc2cc(CCNC(=O)c3c(-c4ccccc4Cl)noc3C)c(=O)[nH]c2c1 6.94%
Cc1ccc(NC(=O)Cn2cnc3c(OCc4ccccc4)ncnc32)cc1C 6.27%
O=C(CN1C(=O)NC2(CCCCCC2)C1=O)NCc1ccc(F)cc1 6.28%
O=C(COC(=O)c1ccc(F)cc1)NCC1COc2ccccc2O1 (centres undefined) 6.76%
O=C(Nc1nnc(-c2ccccc2)o1)c1cccc(S(=O)(=O)N2CCOCC2)c1 13.1%
Cc1ccc(C(=O)OCc2nc(N)nc(Nc3ccccc3C)n2)cc1 -2.57%
O=C(CCC(=O)c1cccs1)Nc1nc2ccccc2s1 6.48%
O=C(CCc1ccc(S(=O)(=O)N2CCOCC2)cc1)OCC(=O)c1ccc(Br)cc1 4.77%
O=C(CNC(=O)c1n[nH]c2ccccc12)Nc1cc(Cl)ccc1Cl 11.3%
CC[C@@H]1CCCCc2ccccc2[C@@H](C(=O)C[C@H](O)CC(C)=O)OC1=O 5.92%
Cn1nnc2cc(C(=O)NCCC3=CCCCC3)ccc21 20.7%
CSc1nsc(NC(=O)Nc2ccccc2)n1 19.6%
CSc1ncccc1C(=O)Nc1cccc(S(=O)(=O)N2CCOCC2)c1 9.4%
CCN(CC)C(=O)[C@H]1CC(CC(=O)NCc2ccco2)C(=O)N2CCc3c([nH]c4ccccc34)[C@]12C (some centres undefined) 6.65%
Cc1cc(/C=N/NC(=O)c2cccnc2)c(C)n1CC(C)C 3.61%
C=CC[C@H](CC(=O)N(CCO)Cc1ccccc1)C(=O)N[C@@H](COC(=O)[C@@H](CC=C)Cc1ccc(F)cc1)Cc1ccccc1 10.8%
COc1cccc2sc3cc(NCC[C@@H]4CCCN4C)ccc3c(=O)c12 20.1%
COc1ccc(CC(=O)N[C@@H](CCSC)c2nc3ccccc3[nH]2)cc1 33.1%
Cc1ccsc1C(=O)OCC(=O)NCCc1ccccc1 1.76%
CC(=O)N1CCCc2cc(S(=O)(=O)N3CCCC(C(=O)NCc4ccc(Cl)cc4)C3)ccc21 (centres undefined) 10.5%
CCOc1ccccc1NC(=O)c1cccnc1 13%
O=C(Nc1cccnc1Cl)c1cc(-c2cccc(Cl)c2)on1 11.7%
O=C(NCc1cccnc1)c1cc(S(=O)(=O)N2CCOCC2)c(Cl)cc1Cl 2.88%
COc1cc(C(=O)NC2CCN(C)CC2)ccc1Nc1ncc2c(n1)N(C1CCC(O)CC1)CCC(=O)N2C (centres undefined) 5.47%
COc1cc(OC)c2c(-c3cccc(-c4cccc(N)c4)c3)cc(=O)oc2c1 7.11%
COc1ccc(CCn2c(NN=C3CCCC3)nc3c2c(=O)[nH]c(=O)n3C)cc1 18.2%
CC1CCN(c2oc(-c3ccccc3F)nc2C#N)CC1 9.88%
Cc1ccc2c(c1)c1ncn(Cc3ccc(F)cc3)c(=O)c1n2C 8.56%
O=C(NCCc1ccco1)c1ccc(OCc2cn3ccccc3n2)cc1 8.69%
CN(CC(=O)O)S(=O)(=O)c1ccc2oc3ccccc3c2c1 7.24%
C#CCOCCOCCOCCNc1nc(N2CCN(C(=O)[C@H](CO)n3cc([C@@H](N)C(C)C)nn3)CC2)nc(N2CCN(C(=O)[C@H](CCC(=O)O)n3cc([C@@H](N)[C@H](C)CC)nn3)CC2)n1 3.25%
O=C(NCC1CC1)c1onc(CSc2ccccc2)c1C(=O)NCC1CC1 28.4%
COC(=O)c1ccc(NC(=O)c2ccccc2NS(=O)(=O)c2ccccc2)cc1 27%
O=C(O)c1ccc(NS(=O)(=O)c2cccc3nsnc23)cc1 27.3%
CCN(C[C@H]1N[C@@](CC)(C(=O)OC)[C@H]2C(=O)N(C)C(=O)[C@@H]12)C(=O)Nc1ccc(F)cc1 -4.34%
Cc1c(Br)ccc(NC(=O)COc2ccccc2C(N)=O)c1C 1.89%
O=C(COC(=O)COc1cccc(F)c1)NCC1CCCCC1 4.71%
CCOC(=O)C1CCN(C(=O)CN2C(=O)NC(C)(c3ccc4cc(OC)ccc4c3)C2=O)CC1 (centres undefined) 9.95%
COc1ccc(C2(c3ccc(OC)cc3)NC(=O)N(CC(=O)Nc3cc(C)on3)C2=O)cc1 14%
COc1cccc(NC(=O)C2c3cc(OC)c(OC)cc3C(=O)N(C)C2c2cccnc2)c1 (centres undefined) 10.3%
CCN(C(=O)CSc1nnnn1-c1ccc(OC)cc1)C1CCS(=O)(=O)C1 (centres undefined) 8.67%
CCC(=O)N1CCc2cc(S(=O)(=O)CCC(=O)N3CCN(c4ccccc4F)CC3)ccc21 5.14%
COc1ccc(C)cc1S(=O)(=O)N1CCN(S(=O)(=O)c2cc(C(=O)O)ccc2C)CC1 26.6%
CC1CCCCC12NC(=O)N(CC(=O)OCc1c(F)cccc1Cl)C2=O (centres undefined) 11.8%
COc1ccc(-c2noc(CCC(=O)N3CCN(c4cccc(C)c4)CC3)n2)cc1 7.06%
CC[C@]1(C(=O)OC)[C@H]2C(=O)N(Cc3ccccc3)C(=O)[C@H]2[C@H]2CN=C(SCc3ccc(C#N)cc3)N21 4.34%
CCOc1cc(-c2cc(-c3ccc(NC(C)=O)cc3)nc(N)c2C#N)ccc1O 25.9%
C=CC[C@H](CC(=O)NCCO)C(=O)N[C@@H](COC(=O)[C@@H](CC=C)Cc1ccc(F)cc1)Cc1c[nH]c2ccccc12 5.23%
COc1cc(/C=C2\Oc3ccc(C#Cc4ccc(O)cc4)cc3C2=O)cc(OC)c1 2.43%
COC(=O)c1ccc(CNC(=O)c2ccc(S(=O)(=O)N3CCCCCC3)cc2)cc1 13.9%
O=C1CN(C(=O)COC(=O)/C=C/c2ccc(F)cc2)c2ccccc2N1 6.47%
CN(c1ccccc1)S(=O)(=O)c1cccc(NC(=O)Cc2c(F)cccc2Cl)c1 26.3%

inhibition, active:
Fc1ccc(-n2c(Cc3ccccc3)nnc2SCc2nc(-c3ccc(Cl)cc3)no2)cc1 35%
O=C(CN1C(=O)/C(=C/c2ccccc2F)Sc2ccccc21)NCc1cccnc1 46.6%
C/C(N)=C(/C#N)C(=O)COC(=O)c1cc(-c2ccc(C)cc2)nc2ccccc12 86.7%
Cc1ccc(Nc2nc(CSc3nnnn3-c3ccccc3)cc(=O)[nH]2)cc1 81.8%
COc1ccccc1CCNC(=O)C(=O)NCCC1CCCCN1S(=O)(=O)c1cccs1 (centres undefined) 57.5%
NC(=S)N/N=C/c1ccc([N+](=O)[O-])cc1 50.9%
Cc1cccc(OP(=O)(Nc2c(C)n(C)n(-c3ccccc3)c2=O)Oc2cccc(C)c2)c1 61.5%
O=C(Oc1ccccc1C(=S)N1CCCCC1)c1cc([N+](=O)[O-])cc([N+](=O)[O-])c1 123%
Cc1ccc(NC(=O)CN2CCC(C(N)=O)CC2)cc1[N+](=O)[O-] 50.4%
CCn1c(SCC(=O)c2ccc3ccccc3c2)nnc1-c1cccs1 79.6%
COc1cccc(/C=N/NC(=O)c2[nH]nc3c2CCc2ccccc2-3)c1O 75.7%
O=C(N/N=C/c1cc(Cl)cc([N+](=O)[O-])c1O)C(O)(c1ccccc1)c1ccccc1 54.6%
CC(=O)c1ccc(-c2nnc(CCC(=O)N(C)Cc3cnc4ccccn34)o2)s1 40.1%
O=C(O[C@@H]1[C@H](Cc2ccccc2)NS(=O)(=O)[C@H]2C[C@@H]3C=C[C@]12O3)c1ccccc1Br 52.4%
O=C(Nc1cccc2cccnc12)c1cccc(Cl)c1 61.5%
O=C(N/N=C/c1ccc([N+](=O)[O-])o1)c1cccc(S(=O)(=O)N2CCOCC2)c1 44.6%
c1ccc2c(CSCc3nc4ccccc4[nH]3)cccc2c1 90.8%
O=C(OC1CCOC1=O)c1ccc(-c2nc3ccccc3s2)s1 (centres undefined) 119%
Cc1ccc(C(=O)N/C(=C/c2ccc(-c3cccc([N+](=O)[O-])c3)o2)C(=O)NCCCN(C)C)cc1 63.9%
